The source of these data is PubChem BioAssay AID2314 (National Center for Advancing Translational Sciences (NCATS), 2010).

Screen size: about 300,000 compounds; about 37,000 (12%) were called active. The full list was thinned out, with actives kept by preference. Unmarked numbers belong to inactive results. Rule as the data show it: active = max response mostly above about 13% (no sharp cut-off); inactive = mostly below about 14%.

The nature of the assay: Cycloheximide Counterscreen for Small Molecule Inhibitors of Shiga Toxin. Also: read at 38.3 µM for the half of the compounds with a filed dose; 0% is about no effect. As to conditions: cell reporter, cycloheximide protein synthesis inhibition counterscreen; active compounds read high.
In the case of `Cc1oc(-c2ccccc2F)nc1CS(=O)CC(=O)NCCN1CCCCC1C` (configuration not stated), the max response is -6.49%.
The same measure for `COCCCNC(=O)Cn1cc(C(=O)C2CC2)c2ccccc21`: -2.09%.
Turning to `CCOCC(=O)NCc1ccc2c(c1)cc(C)n2C`, the max response was 0.782%.
Turning to `CCN(Cc1ccncc1)C(=O)CCc1ccccc1`, the max response was -2.09%.
`CC1CCCC(NC(=O)c2cccc(N3CCCC3=O)c2)C1C` (configuration not stated): the max response was 44.4% (active).
The same measure for `CCc1ccc(C2N3CC4([N+](=O)[O-])CN2CC([N+](=O)[O-])(C3)C4(C)C)cc1` (configuration not stated): -2.16%; for `Cc1ccc(C(=O)N/C(=C/c2ccco2)C(=O)NCCc2c[nH]c3ccccc23)cc1C`: 15.8% (active).
Take `Cc1ccc(NC(=O)CN2C(=O)NC(C)(c3ccc(Cl)cc3)C2=O)c(Br)c1` (configuration not stated): the max response was -5.49%.
For the compound `COc1ccc(C(=O)Nc2nc(-c3ccc(OC)cc3)c(-c3ccc([N+](=O)[O-])cc3)s2)cc1`, the max response was 9.79%.
As to `Cc1cc(-n2nc(C)cc2C)n2nc(C)c(-c3ccccc3)c2n1`, the max response is -1.22%.
As to `CN(C)c1ccc(S(=O)(=O)NCC(=O)NCC2CCCCC2)cc1[N+](=O)[O-]`, the max response is -5.92%.
The same measure for `O=C(CSc1nc2ccccc2c(=O)[nH]1)Nc1nc(-c2ccc(Br)cc2)cs1`: 3.64%.
For `CC(C)C(=O)Nc1nnc(SCC(=O)N2C(C)CCCC2C)s1` (configuration not stated), the max response was 1.12%.
With `CC(=O)c1c(O)cc2n(c1=O)-c1ccc(Cl)cc1C2(C)C`, the max response is -1.91%.
Consider `CC(=O)Nc1ccc(S(=O)(=O)Nc2nccc(/C=C/c3ccccc3F)n2)cc1`, for which the max response is -1.75%.
For `CC[C@@H](C)[C@H](NC(=O)CCc1c(C)c2cc3c4c(oc3c(C)c2oc1=O)CCCC4)C(=O)O`, the max response is 9.7%.
The same measure for `Cc1ccc(NN=C2C(=O)OC(C)(C)OC2=O)c(C)c1`: 52% (active); for `CCc1ccnc(NC(=O)Nc2ccc(OCc3ccccc3)cc2)c1`: 4.28%; for `Cc1cccc(OCC(O)CN2CCN(S(=O)(=O)c3ccc(C)cc3C)CC2)c1` (configuration not stated): 6.97%.
With `CCC(=O)N(Cc1cc2cc(OC)ccc2[nH]c1=O)c1ccccc1C` the figure was -0.76%.
With `COc1ccc(C(=O)Nc2ccccc2C(=O)N2CCN(c3ccccc3)CC2)cc1`, the max response is 11.6%.
As to `Cc1cnc(NC(=O)c2ccc(Cl)nc2)s1`, the max response is 43.4% (active).
The same measure for `CCCCOC(=O)Nc1nccs1`: 18.8%.
With `CCOC(=O)C1Sc2[nH]c(=O)sc2C(c2ccc(Cl)cc2)C1C(=O)OCC` (configuration not stated) the figure was -1.02%; with `COc1cccc(N(CC(=O)N2CCc3ccccc3C2)S(C)(=O)=O)c1`, -1.63%.
On to `Cc1nn2cc(-c3ccc(Cl)cc3)cnc2c1Br`, for which the max response was 23.7% (active).
For `Cc1cc(-c2ccc(C)c(S(=O)(=O)Nc3ccc(S(N)(=O)=O)cc3)c2)on1`, the max response is 4.89%.
